Measurements as given in PubChem BioAssay (Tox21).
Records with an inconclusive call do not appear. Entries that show only a call come without a potency. The source made the active and inactive calls. The call rests on the fitted dose curve; in most records, active means well fitted activation curve with a large enough effect in the repeat runs; inconclusive means weak or mixed curves; inactive means no such curve, though single readings can be large or run the other way.

Experiment: qHTS assay to identify small molecule agonists of the estrogen related receptor signaling pathway with the pleiotropic PPARgamma coactivator (PGC) (AID 1224823)
Settings: ERR/PGC reporter cell line, luciferase agonist mode; series mostly up to 46.1 µM
Description: National Center for Advancing Translational Sciences [NCATS]
NIH Chemical Genomics Center [NCGC]
U.S. Environmental Protection Agency [EPA]
National Institutes of Environmental Health Sciences [NIEHS]
National Toxicology Program [NTP]
Estrogen related receptors (ERRs), the first orphan nuclear receptors discovered, play an important role in the control of cellular energy metabolism. ERRs are required for high-energy production in response to the environmental challenges. The pleiotropic PPARgamma coactivator (PGC) is a major partner of ERR and a key regulator in energy homeostasis. Together they have been implicated in the etiology of metabolic disorders such as Type 2 diabetes and metabolic syndrome. ERR-alpha was also identified as an adverse marker for breast cancer progression; ERR-alpha-positive tumors have a poor prognosis. To screen and to identify environmental compounds that perturb the PGC/ERR signaling pathways could provide valuable information for potential therapeutic or preventive measures in the treatment of metabolic disease. For identifying PGC/ERR agonists, PGC/ERR cell line (provided by NTP) has been used to screen LOPAC library.
The PGC/ERR cells were dispensed at 2,000 cells/5 ul/well in 1536-well white plates using a Multidrop dispenser. After the assay plates were incubated at a 37 C/5% CO2 incubator for 6 hours, 23 nL of compounds dissolved in DMSO, positive and negative controls or DMSO only was transferred to the assay plate by a pin tool. The plates were incubated at 37 C for 18 hours. 4 ul/well of One-Glo reagent was added into the assay plates using a Flying Reagent Dispenser. After 30 min incubation at room temperature, the luminescence intensity in the plates was measured using a ViewLux plate reader.

Row | SMILES | Potency
1 | NC(=O)CN1CC(O)CC1=O (stereo not given) | inactive
2 | C/C=C(/C)C(=O)O[C@H]1C(C)=C2[C@H]([C@@H]1OC(=O)CCCCCCC)[C@@](C)(OC(C)=O)C[C@H](OC(=O)CCC)[C@@]1(O)[C@H]2OC(=O)[C@@]1(C)O | inactive
3 | NC(=O)c1cc(N2CC2)c([N+](=O)[O-])cc1[N+](=O)[O-] | inactive
4 | NCCCP(=O)(O)O | inactive
5 | CCCN1CCO[C@@H]2c3cc(O)ccc3OC[C@H]21 | inactive
6 | CCCN(CCC)[C@H]1CCc2c(F)ccc(O)c2C1 | inactive
7 | C=CCN1CCC23c4c5ccc(O)c4O[C@H]2C(=O)CC[C@@]3(O)C1C5 (stereo not given in full) | inactive
8 | O=C(O)Cc1cnc[nH]1 | inactive
9 | Clc1cc(I)cc(Cl)c1NC1=NCCN1 | inactive
10 | Oc1ccc2c3c1O[C@H]1c4[nH]c5ccccc5c4C[C@@]4(O)C(C2)N(CC2CC2)CCC314 (stereo not given in full) | inactive
11 | C#CCN[C@H](C)Cc1ccccc1 | inactive
12 | CCN1C[C@@]2(COC)C3[C@@H](OC)C4[C@H]1C3([C@@H]1C[C@@]3(O)[C@H](OC(=O)c5ccccc5)[C@@H]1[C@]4(OC(C)=O)[C@@H](O)[C@@H]3OC)[C@H](OC)C[C@H]2O | inactive
13 | OC1CCCCC1N1CCC(c2ccccc2)CC1 (stereo not given) | inactive
14 | Cn1cnc(CCN)c1 | inactive
15 | C=CCN1CC[C@]23CCCCC2[C@H]1Cc1ccc(O)cc13 (stereo not given in full) | inactive
16 | C[N+]1(C)C2CCC1CC(OC(=O)c1c[nH]c3ccccc13)C2 (stereo not given) | inactive
17 | CN1CC[C@@]2(C)c3cc(OC(=O)Nc4ccccc4)ccc3N(C)[C@@H]12 | inactive
18 | NNC(=O)c1ccc(O)cc1 | inactive
19 | C[C@H]1C2Cc3ccc(O)cc3[C@@]1(C)CCN2CC1CC1 | inactive
20 | C[N+]1(C)CCN(c2ccccc2)CC1 | inactive

Row | SMILES | Potency
21 | CC1OC1P(=O)(O)O (stereo not given) | inactive
22 | C[C@H](N)Cc1cccc(C(F)(F)F)c1 | inactive
23 | COc1ccc2[nH]c3c(c2c1)CCNC3 | inactive
24 | CCCN(CCC)C1CCc2ccc(O)cc2C1 (stereo not given) | inactive
25 | CN1CCc2cccc(Cl)c2CC1 | inactive
26 | NC(Cc1cc(O)c(O)cc1O)C(=O)O (stereo not given) | inactive
27 | Clc1ccc(N2CC3CCC(C2)N3)nn1 | inactive
28 | N[C@@]1(C(=O)O)CC[C@@H](C(=O)O)C1 | inactive
29 | NC(CCP(=O)(O)O)C(=O)O (stereo not given) | inactive
30 | S=C(NC1CCCCC1)N1CCC(c2cnc[nH]2)CC1 | inactive
31 | CC(C)[C@H]1CN[C@H](C(=O)O)[C@H]1CC(=O)O | inactive
32 | CCOC(=O)c1ncn2c1[C@@H]1CCCN1C(=O)c1cc(OC)ccc1-2 | inactive
33 | CP(=O)(O)C1=CCNCC1 | inactive
34 | O=C(Nc1ccccc1-c1ccc(Cl)cc1)c1cccnc1Cl | inactive
35 | N=C(N)c1ccc(CS(=O)(=O)F)cc1 | inactive
36 | CC(C)(C)c1o[nH]c(=O)c1CC(N)C(=O)O (stereo not given) | inactive
37 | Nc1ccc([N+](=O)[O-])cc1 | inactive
38 | COc1ccc(OC)c(C(O)C(C)N)c1 (stereo not given) | inactive
39 | CNCCc1ccc(O)c(O)c1 | inactive
40 | CC(=O)OCC1=C(C(=O)[O-])N2C(=O)[C@@H](NC(=O)CCC[C@@H](N)C(=O)[O-])[C@H]2SC1.[Zn+2] | inactive
